Screens: PubChem BioAssay, National Center for Advancing Translational Sciences (NCATS)
PI5P4K alpha inh = qHTS for Inhibitors of phosphatidylinositol 5-phosphate 4-kinase (PI5P4K). PI5P4Kalpha enzyme, ADP-Glo luminescence, 60 min; stronger effect = lower value. max response, %. 1.2% of 330,000 active; active means max response of -50% or lower; inconclusive means between -30% and -50%; inactive means -30% or higher; further: value at the top dose of about 77 µM; on the % scale 0 is the no-effect control and ±100 the full control effect
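ADP-Glo luminescence end-point after a 60 min room-temperature kinase reaction. PI5P4Kalpha and substrate in HEPES pH 7.4 buffer with EGTA, 0.1% CHAPS and 5% DMSO; ATP at 5 microM final.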
PLK1 PBD inh = qHTS for Inhibitors of PLK1-PDB (polo-like kinase 1 - polo-box domain): Primary Screen | Potency, µM, without a hit: max response, negative = inhibition, actives largely listed as inhibitors | 2.8% of 360,000 active | Serine/threonine-protein kinase PLK1 (Homo sapiens), P53350 | AID 720504, 2013 | Plk1 PBD binding of FITC phosphopeptide, fluorescence polarization; further: potency means the concentration at half of the fitted maximal effect; series mostly up to about 57 µM; on the % scale 0 is the no-effect control and ±100 the full control effect; nearly all actives have a fitted effect of over 65% in size
BAZ2B inh = qHTS Assay for Inhibitors of BAZ2B; AlphaScreen BAZ2B-H3K14Ac peptide displacement; AID 504333, 2011; 4.4% of 360,000 active; Potency, µM (doses to about 114 µM), for the others: at the highest dose activity change, negative = inhibition, most hits filed as inhibitors; further: potency means the concentration at half of the fitted maximal effect; on the % scale 0 is the no-effect control and ±100 the full control effect; nearly all actives have a fitted effect of over 60% in size
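Inhibition is scored as reduced AlphaScreen emission. The BAZ2B/b-H3(5-23)K14Ac complex (50 nM each) in PBS pH 7.4, 0.01% Tween-20 meets compound (up to 110 uM) for 30 min at RT before bead addition.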
HP1b binding inh = HTS for Inhibitors of HP1-beta Chromodomain Interactions with Methylated Histone Tails. Chromobox protein homolog 1 (Homo sapiens), P83916. AlphaScreen HP1-beta / biotin-H3K9me3 peptide binding. Potency, µM (doses to about 114 µM), inactives show at the highest dose activity change, negative = inhibition, hits mostly inhibitors. 0.56% of 390,000 active. AID 540317, 2011; further: potency means the concentration at half of the fitted maximal effect; nearly all actives have a fitted effect of over 70% in size
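Compound inhibition of the preformed complex between 50 nM HP1-beta and 50 nM biotinylated H3K9me3 peptide was read by AlphaScreen. Buffer was PBS pH 7.4 with 0.01% Tween-20. Incubations ran 30 min at room temperature, with 10 ug/mL donor/acceptor beads.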
KAT2A inh = qHTS Assay for Inhibitors of GCN5L2. Histone acetyltransferase KAT2A (Homo sapiens), Q92830. GCN5L2 HAT assay, ThioGlo1 CoA-SH fluorescence. Potency, µM (series often up to 58.9 µM), for inactives: top-dose activity change, negative = inhibition, usual class: inhibitors. 0.21% of 390,000 active. AID 504327, 2011; further: potency means the concentration at half of the fitted maximal effect; on the % scale 0 is the no-effect control and ±100 the full control effect
Target sequence (Q92830 whole entry, looked up): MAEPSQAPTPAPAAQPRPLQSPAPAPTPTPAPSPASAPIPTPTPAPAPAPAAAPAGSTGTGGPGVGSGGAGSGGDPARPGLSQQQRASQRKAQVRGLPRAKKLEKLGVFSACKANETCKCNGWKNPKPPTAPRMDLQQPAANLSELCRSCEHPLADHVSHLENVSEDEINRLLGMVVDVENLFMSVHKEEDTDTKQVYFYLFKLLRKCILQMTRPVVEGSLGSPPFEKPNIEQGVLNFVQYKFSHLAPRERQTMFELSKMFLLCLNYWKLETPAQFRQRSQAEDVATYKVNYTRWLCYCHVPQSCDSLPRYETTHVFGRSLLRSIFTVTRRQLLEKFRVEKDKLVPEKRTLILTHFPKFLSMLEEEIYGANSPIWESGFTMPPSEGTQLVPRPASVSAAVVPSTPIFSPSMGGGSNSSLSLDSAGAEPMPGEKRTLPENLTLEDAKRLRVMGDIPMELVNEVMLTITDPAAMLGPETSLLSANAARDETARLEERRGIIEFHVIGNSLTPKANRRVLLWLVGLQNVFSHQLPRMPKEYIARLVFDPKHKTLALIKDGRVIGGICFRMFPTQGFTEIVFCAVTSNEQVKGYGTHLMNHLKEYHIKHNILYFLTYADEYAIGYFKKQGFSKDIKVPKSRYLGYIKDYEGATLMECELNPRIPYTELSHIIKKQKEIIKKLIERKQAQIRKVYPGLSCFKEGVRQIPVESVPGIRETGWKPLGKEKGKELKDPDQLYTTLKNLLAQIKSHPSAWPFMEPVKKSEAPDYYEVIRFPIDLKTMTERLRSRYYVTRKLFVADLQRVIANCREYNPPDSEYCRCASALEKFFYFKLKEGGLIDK
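Free CoA generated was detected with ThioGlo1 (50uM) fluorescence at Ex340nm/Em540nm, read immediately and after 20 min at room temperature. Enzyme, 20 nM in HEPES pH 7.5 buffer, saw compounds 15 min before adding 75uM H3(1-25) peptide and 70uM acetyl-CoA.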
JMJD2A Tudor = qHTS Assay for Inhibitors of JMJD2A-Tudor Domain | AlphaScreen JMJD2A-Tudor / H3K4me3 peptide binding | 4.4% of 390,000 active | Lysine-specific demethylase 4A (Homo sapiens), O75164 | AID 504339, 2011 | Potency, µM (top dose mostly 114 µM), without a hit: at the top dose activity change, negative = inhibition, most hits filed as inhibitors; further: potency means the concentration at half of the fitted maximal effect; on the % scale 0 is the no-effect control and ±100 the full control effect; nearly all actives have a fitted effect of over 50% in size
Active calls of the source: *; ? = inconclusive; · = not tested or not shown; ! = a repeat was not active; [ ] = another dose, or the depositor's remark. In the library only some 7% were active in any assay of this set; here they are far more common. Unless noted, the call rests on the fitted dose curve; in most records, active means well fitted curve in the direction sought with a large enough effect; inconclusive means small, poorly fitted or top-dose-only effect, or another doubt; inactive means no such curve, though single readings can be large; an effect the other way counts as inactive or inconclusive.

SMILES	PI5P4K alpha inh	PLK1 PBD inh	BAZ2B inh	HP1b binding inh	KAT2A inh	JMJD2A Tudor
CNC(=O)c1[nH]cnc1C(=O)Nc1cccc(OC)c1	-9	-1%	50µM*	16%	-12%	-26%
O=c1oc(-c2ccc(C(F)(F)F)cc2)nn1Cc1cc(Cl)ccc1O	·	·	·	·	7%	·
COc1ccc(N=Nc2cc(-c3ccccc3)ccc2O)cc1	33	2%	10µM*	?	1%	13µM*
COc1cc(/C=N/NC(=O)CCn2cnc(-c3ccccc3)c2-c2ccccc2)ccc1O	0	2%	45µM*	?	-3%	56µM*
Cc1ccc(S(=O)(=O)NNC(=O)c2cccc(O)c2)cc1	1	-11%	0%	38%	-3%	-18%
O=C1C(=Cc2ccncc2)CCCc2ccccc21	0	-9%	·	·	·	·
CC(=O)Nc1ccc(C)c([N+](=O)[O-])c1	-6	0%	6%	11%	36%	4%
COc1ccc(/C=N/N=C2/NC(=O)C(CC(=O)O)S2)cc1OCc1ccc(Cl)cc1Cl (centres undefined)	-56*	-18%	50µM*	-17%	-22%	?
COCCNC(=S)N(CCc1c(C)[nH]c2ccc(F)cc12)Cc1ccco1	3	-7%	71µM*	-5%	-17%	-35%
CC1=C(C#N)C(c2ccccc2O)C(C#N)=C(C)N1	1	-9%	22%	31%	1%	-7%
C[C@@H]1CN([C@@H](C)CO)C(=O)CCCn2nncc2CO[C@H]1CN(C)Cc1ccc(Oc2ccccc2)cc1	-2	-9%	·	·	·	·
CCOc1ccccc1C(c1c(O)nc(SC)[nH]c1=O)c1c(O)nc(SC)[nH]c1=O	?	-25%	·	51%	·	-1%
CC(C)(C)C(=O)C1=C(O)C(=O)N(Cc2ccccc2)C1c1ccccc1Cl (centres undefined)	1	-9%	2%	35%	-9%	-12%
CCN(CC)CCN1c2ccccc2Sc2ccccc21	-4	-4%	71µM*	45µM*	-4%	2.8µM*
CN(CC(=O)Nc1ccccc1Br)C(=O)c1cc([N+](=O)[O-])ccc1N1CCOCC1	12	-2%	-23%	26%	-11%	-12%
Cc1ccc(NC(=O)CN2C(=O)COc3ccc(S(=O)(=O)NC4CCCC4)cc32)cc1N(C)C	·	·	-25%	0%	-5%	-32%
COc1ccc(/C=N/N=C2/NC(=O)C(CC(=O)O)S2)cc1OCc1ccccc1Cl (centres undefined)	?	-24%	50µM*	-13%	-2%	?
COc1ccc(-c2sc3cc(OC)c(OC)cc3c2C#CC2(O)CCCCC2)cc1	35	-4%	79µM*	20%	?	-26%
Cn1cc(C(c2ccccn2)c2cn(C)c3ccccc23)c2ccccc21	5	2%	35µM*	?	-2%	22µM*
COc1cc(OC)cc(C(=O)O/N=C(\N)c2ccccn2)c1	1	3%	-3%	48%	-1%	-16%
COc1ccc(C(=O)NC(=S)Nc2ccc(S(N)(=O)=O)cc2)cc1	3	-6%	-10%	18%	-6%	-15%
COc1cccc(-c2ccc3c(c2)N(Cc2ccc(F)cc2)C(=O)C(C)S3)c1 (centres undefined)	20	5%	·	·	·	·
O=C(c1ccco1)N1CCN(C(=O)c2ccc(COc3ccc4c(c3)CCC4)o2)CC1	-15	-17%	50µM*	10%	0%	?
Cc1ccc(C(=O)OCC(=O)Nc2cccc(Cl)c2C)c(O)c1	0	-1%	-3%	41%	2%	-14%
CCOC(=O)CN(C(=O)CSc1nnc(CNc2ccc(C)cc2C)o1)c1ccccc1	2	-8%	50µM*	-10%	-5%	?
SMILES	PI5P4K alpha inh	PLK1 PBD inh	BAZ2B inh	HP1b binding inh	KAT2A inh	JMJD2A Tudor
COc1cc2nc(C3CCC3)n(NC(=O)C(OC(C)=O)c3ccccc3)c(=O)c2cc1OC (centres undefined)	·	-5%	·	21%	-4%	-9%
Cc1cn2c(=O)cc(COc3ccc(NC(=O)c4ccccc4C)cc3)nc2s1	·	·	3%	58%	0%	-22%
CSc1ccc(CCNC(=O)CN2C(=O)c3cccnc3Oc3ccc(C)cc32)cc1	-4	-21%	?	2%	-3%	?
CCc1cccc(C)c1NC(=S)NCc1ccc2c(c1)cc(C)n2C	-7	-7%	25µM*	-18%	-5%	50µM*
Cc1c(C(=O)NN)[nH]c2ccc([N+](=O)[O-])cc12	-3	6%	35µM*	28%	-6%	-12%
Cc1cc(C)nc(N2CCCC(CCC(=O)NCc3ccc(F)c(F)c3)C2)n1 (centres undefined)	-6	-2%	3%	4%	-9%	-18%
NC(=O)c1cc(Cc2ccccc2)sc1NC(=O)c1ccco1	·	17µM*	7%	-20%	-9%	-21%
O=C(NC1CCCCCCC1)c1ccc2c(c1)OCO2	-3	-15%	0%	56%	3%	-6%
COc1ccccc1S(=O)(=O)N(C)C[C@H]1OCc2cn(nn2)CCCC(=O)N([C@H](C)CO)C[C@@H]1C	-3	10%	·	·	·	·
O=C(O)CCCn1cc(NC(=O)COc2ccccc2F)cn1	4	-6%	6%	28%	-21%	79µM*!
CN(C(=S)NC(=O)c1ccc(Cl)cc1)C1CCCCC1	-98*	21µM*	45µM*	-22%	-30%	-33%
O=C(Cn1c(=O)n2nc(-c3cccc(F)c3)nc2c2ccccc21)N1CCN(c2ccc(F)cc2)CC1	·	·	4%	40%	-10%	-8%
Cn1c(-c2cc(Br)ccc2O)n[nH]c1=S	·	-11%	-33%	?	2%	4.5µM*
COc1ccc(C2=NS(=O)(=O)N(C)C(C(=O)NC(C)c3ccccc3)=C2)cc1OC (centres undefined)	4	-7%	10%	37%	-8%	-27%
CCc1nc2c(OCCOc3ccc(F)cc3)cccn2c1N(C)C(=O)c1cccs1	-6	-11%	·	·	·	·
CCOC(=O)c1cc(CC)sc1NC(=O)COc1ccccc1C	·	·	1%	49%	1%	-5%
CCNC(=S)N(CCc1c(C)[nH]c2ccc(Cl)cc12)Cc1cccnc1	-1	-14%	?	1%	7%	?
Cn1c(=O)c2c(-c3ccccc3Br)n(C(C)(C)C)cc2n(C)c1=O	·	·	79µM*	-8%	-7%	-32%
